This is an account of results in PubChem BioAssay (NCATS).

Records with an inconclusive call do not appear. Active and inactive are the calls of the source. Unless noted, the call rests on the fitted dose curve; in most records, active means well fitted curve in the direction sought with a large enough effect; inconclusive means small, poorly fitted or top-dose-only effect, or another doubt; inactive means no such curve, though single readings can be large; an effect the other way counts as inactive or inconclusive.

Experiment [1] can be described thus: qHTS for Inhibitors of Plasmodium falciparum (GB4) proliferation (AID 504315). Further: nearly all actives have a fitted effect of over 50% in size. The essentials:
(§1)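 Parasite growth measured as SYBR Green DNA fluorescence (ex 485, em 535 nm) after overnight lysis following 72 h culture at 37 °C, 0.3% parasitemia, 2.5% hematocrit. Values normalized against DMSO and 0.29 uM artemisinin controls, with plate-stack correction.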
(In general: Quantitative high-throughput screening tests each substance at several concentrations.)

The nature of experiment [2]: qHTS for Inhibitors of Plasmodium falciparum (CP250) proliferation (AID 504320). Further: potency means the concentration at half of the fitted maximal effect. The essentials: as §1
For experiment [3], the target named is Atrial natriuretic peptide receptor 1 (Homo sapiens) (UniProt P16066). As to the kind of experiment: Natriuretic polypeptide receptor (hNpr1) antagonism - Pilot CMLD screen (AID 1347052; calls by dose curve;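 further: HEK293 cells with hNpr1 stimulated by hNppA peptide at 0.1 nM; cGMP level read as GloSensor luciferase luminescence after agonist stimulation; series mostly up to about 9.2 µM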).
Experiment [4] can be described thus: qHTS for Inhibitors of Plasmodium falciparum (7G8) proliferation (AID 504316). Further: nearly all actives have a fitted effect of over 65% in size. Further: potency means the concentration at half of the fitted maximal effect. The essentials:
as §1

A short description of experiment [5]: qHTS for Inhibitors of Plasmodium falciparum (HB3) proliferation (AID 504318). Further: nearly all actives have a fitted effect of over 60% in size. Further: potency means the concentration at half of the fitted maximal effect. The essentials:
as §1

Atrial natriuretic peptide receptor 1 (Homo sapiens), sequence (P16066 whole entry, looked up): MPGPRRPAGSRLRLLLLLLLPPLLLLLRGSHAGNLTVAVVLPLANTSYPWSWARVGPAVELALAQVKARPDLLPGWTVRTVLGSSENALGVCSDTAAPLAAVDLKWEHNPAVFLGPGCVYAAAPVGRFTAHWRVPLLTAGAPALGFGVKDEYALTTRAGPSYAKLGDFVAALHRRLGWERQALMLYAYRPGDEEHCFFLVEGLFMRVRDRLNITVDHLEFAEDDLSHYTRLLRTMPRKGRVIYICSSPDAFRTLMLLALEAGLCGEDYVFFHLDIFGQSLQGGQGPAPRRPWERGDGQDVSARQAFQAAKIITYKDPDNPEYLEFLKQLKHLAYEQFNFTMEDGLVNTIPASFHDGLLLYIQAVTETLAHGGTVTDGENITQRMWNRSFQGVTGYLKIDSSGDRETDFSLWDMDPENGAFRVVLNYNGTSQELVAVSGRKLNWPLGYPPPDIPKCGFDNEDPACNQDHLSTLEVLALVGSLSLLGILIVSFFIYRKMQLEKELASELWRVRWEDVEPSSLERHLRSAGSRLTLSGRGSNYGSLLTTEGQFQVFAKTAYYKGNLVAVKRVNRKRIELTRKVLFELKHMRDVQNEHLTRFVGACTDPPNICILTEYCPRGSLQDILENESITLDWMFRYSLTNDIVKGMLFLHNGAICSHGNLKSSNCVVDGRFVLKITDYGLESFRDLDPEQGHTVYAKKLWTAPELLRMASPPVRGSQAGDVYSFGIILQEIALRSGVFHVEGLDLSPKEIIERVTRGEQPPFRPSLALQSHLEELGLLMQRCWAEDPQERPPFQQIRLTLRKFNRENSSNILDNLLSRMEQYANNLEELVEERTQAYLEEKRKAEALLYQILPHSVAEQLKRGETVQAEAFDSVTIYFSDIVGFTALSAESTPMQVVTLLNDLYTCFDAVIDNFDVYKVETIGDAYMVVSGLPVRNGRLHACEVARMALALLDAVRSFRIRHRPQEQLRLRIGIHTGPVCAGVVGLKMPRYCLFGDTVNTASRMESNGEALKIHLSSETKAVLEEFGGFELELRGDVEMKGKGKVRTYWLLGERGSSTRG

For `COc1cc2c(c(OC)c1OC)[C@@]1(c3ccccc3)CCCC[C@H]1[C@@H]2NC(=O)C(F)(F)F`, the Potency result in experiment [1], in experiment [2] and in experiment [3] was “inactive” throughout.

For `COc1cc([C@@H](NC(=O)C(F)(F)F)C2CCCCC=C2c2ccccc2)cc(OC)c1OC` (stereo not given in full), the Potency entry in experiment [1], in experiment [2] and in experiment [3] was “inactive” each time.

As for `COC(=O)C1=C(C)N(CC2CC2)C(=O)NC1CCc1ccccc1` (stereo not given), the Potency result in experiment [1], in experiment [2] and in experiment [3] was “inactive” in each case.

In the case of `COc1ccc2c(c1)O[C@@H](c1ccc3c(c1)OCO3)[C@H](OC(=O)NCCOc1ccccc1)C2=O`, the Potency entry in experiment [1], in experiment [2] and in experiment [3] was “inactive” each time.

As to `COC(=O)C1=C(C(=O)OC)[C@@H]2N(C)c3ccccc3[C@@]23CCC(=O)N(Cc2ccc4c(c2)OCO4)C3=N1`, the Potency result in experiment [1], in experiment [2] and in experiment [3] was “inactive” each time.

For `CCCCc1nc2c(c3c1C[C@H](C)OC3)CN(S(=O)(=O)c1ccccc1C(=O)OC)CC2`, the Potency entry in experiment [1], in experiment [2] and in experiment [3] was “inactive” in each case.

Turning to `COc1cccc([C@@H]2Oc3ccc(OC)cc3C[C@@H]2OC(=O)N[C@H]2CCCc3ccccc32)c1`, the Potency entry in experiment [1], in experiment [2] and in experiment [3] was “inactive” throughout.

Consider `C#CCN1C(=O)[C@]2(OCCC=C[C@H]2C)c2c(Br)cccc21`, for which the Potency result in experiment [1], in experiment [2] and in experiment [3] was “inactive” in each case.

On to `CCN1C(=NCc2ccc(OC)cc2)NC(c2cccc(F)c2)C(C(=O)OC)=C1C` (stereo not given), for which the Potency result in experiment [4], in experiment [5], in experiment [2] and in experiment [3] was “inactive” each time.

Turning to `CCc1cc2c(nc1CC)CCN(CCC(C)=NOC[C@H]1O[C@H](c3ccccc3)C=C[C@H]1Oc1ccc(OC)cc1)C2`, the Potency in experiment [4] was 1690 nM (active). In addition, the Potency entry in experiment [3] was “inactive”.

Take `CC12C=C(C=Cc3ccc(Br)cc3)C(C)(C1)[C@H](c1ccc(Br)cc1)CC2=O` (stereo not given in full): the Potency in experiment [4] and in experiment [5] was 1690 nM (active) throughout. Moreover, the Potency result in experiment [3] is “inactive”.

Turning to `CCN1C(=NCc2ccc(OC)cc2)NC(c2ccccc2)C(C(=O)OC)=C1C` (stereo not given), the Potency result in experiment [4], in experiment [5], in experiment [2] and in experiment [3] was “inactive” in each case.

As for `C=C(C)[C@@H]1CC2=C(OC)C(CC=C(C)C)(CC=C(C)C)C(=O)C(C(=O)c3ccccc3)=C2O1`, the Potency in experiment [4] was 1690 nM (active). The Potency result in experiment [3] is “inactive”.

With `COc1ccc([C@]23Cc4cc(C#N)ccc4[C@H](O2)c2c(cc(C)n(Cc4ccccc4)c2=O)O3)cc1`, in experiment [4], the Potency was 1690 nM (active). For the same compound, in experiment [3], the Potency result was “inactive”.

In the case of `COC(=O)c1ccc(CN2C(=O)[C@@]3(CC(C)=CC[C@@H](C)O3)c3ccccc32)cc1`, the Potency result in experiment [4], in experiment [5], in experiment [2] and in experiment [3] was “inactive” throughout.

For the compound `COc1ccc(O[C@H]2C=C[C@@H](c3ccccc3)O[C@H]2COC(=O)CCC(C)=NOC[C@@H](C)[C@H](OCc2ccccc2)C(C)C)cc1`, in experiment [4], the Potency is 1900 nM (active). For the same compound, the Potency result in experiment [3] was “inactive”.

`C=C(C[C@@]1(C(=O)OC)C=C[C@@H](C)[C@H](c2ccccc2Br)N1C(=O)C(F)(F)F)c1ccccc1`: the Potency in experiment [4] was 1900 nM (active). For the same compound, in experiment [3], the Potency entry was “inactive”.

On to `COC(=O)C1=C(C)N(Cc2ccccc2)C(=NCCc2ccc([N+](=O)[O-])cc2)NC1c1cccc(F)c1` (stereo not given), for which the Potency in experiment [4] was 2690 nM (active). The Potency result in experiment [5] and in experiment [3] was “inactive” in each case.

For the compound `C=C(C)C(=O)C=CC=Cc1ccccc1`, the Potency entry in experiment [4], in experiment [5], in experiment [2] and in experiment [3] was “inactive” in each case.

Consider `CC#CCN1c2ccccc2[C@]23CCC(=O)N(Cc4ccco4)C2=NC(C(=O)OC)=C(C(=O)OC)[C@H]13`, for which the Potency in experiment [4] is 1690 nM (active). In experiment [3], the Potency result was “inactive”.

Take `COC(=O)[C@@H]1CC[C@H](C)[C@@H](c2ccc(C)cc2)N1C(=O)c1ccc(C=NOC[C@H]2O[C@H](c3ccccc3)C=C[C@H]2Oc2ccc(OC)cc2)cc1`: the Potency result in experiment [4] and in experiment [3] was “inactive” in each case.

Take `CCO[C@H](c1cc(OC)cc([N+](=O)[O-])c1OC)[C@H](C)[C@@H](OC)[C@H](C)C=CCC(=O)OC`: the Potency result in experiment [4] and in experiment [3] was “inactive” each time.

Take `C[C@H]1[C@@H](C(=O)N2CCCC2)CC(=NOCc2ccccc2)C(=NOCc2ccccc2)C[C@H]1c1ccccc1`: the Potency is 478 nM (active) in experiment [4] and 1690 nM (active) in experiment [5]. Moreover, the Potency result in experiment [2] and in experiment [3] was “inactive” throughout.

For `CC(C)OC(=O)[C@H](C)NC(=O)N1CCc2nc(COc3ccccc3)c3c(c2C1)CO[C@@H](C)C3`, the Potency in experiment [4] was 1350 nM (active); in experiment [5], 2620 nM (active). Moreover, the Potency result in experiment [2] and in experiment [3] was “inactive” throughout.

In the case of `COc1cc2c(cc1OC)[C@@H]1O[C@](CCCCN3C(=O)c4ccccc4C3=O)(C2)Oc2cc(C)n(Cc3ccccc3)c(=O)c21`, the Potency in experiment [4] is 1510 nM (active); in experiment [5], 1690 nM (active); in experiment [2] it was 1690 nM (active). Moreover, the Potency result in experiment [3] is “inactive”.

In the case of `CCCCCCCC1=CC2=C(Cl)C(=O)C(C)(OC(C)=O)C(=O)C2=CO1` (stereo not given), the Potency entry in experiment [4], in experiment [5], in experiment [2] and in experiment [3] was “inactive” throughout.

As to `CCCCCCCc1cc2ccc(F)cc2c2c(C(=O)OC)c(C(=O)OC)c(C(=O)OC)n12`, the Potency entry in experiment [4] and in experiment [3] was “inactive” in each case.

Turning to `C[C@@H]1CC2=CCCC2[C@]2(O1)C(=O)N(CC1CC1)c1cccc(Br)c12` (stereo not given in full), the Potency entry in experiment [4], in experiment [5], in experiment [2] and in experiment [3] was “inactive” each time.

In the case of `COC(=O)C1=C(C)N(Cc2ccccc2)C(=NCCCCO)NC1c1cccc(F)c1` (stereo not given), the Potency result in experiment [4], in experiment [5], in experiment [2] and in experiment [3] was “inactive” each time.

As to `COC(=O)C1=C(C)N(Cc2ccccc2)C(=NCc2ccc3c(c2)OCO3)NC1CCc1ccccc1` (stereo not given), the Potency result in experiment [4] and in experiment [3] was “inactive” each time.
